Shiga inhibitor = A qHTS for Small Molecule Inhibitors of Shiga Toxin | inhibition, % at 38.7 µM | 9.2% of 290,000 active | Vero cells, Shiga toxin protein synthesis inhibition reporter; in the data active = inhibition mostly above about 28%, no sharp cut-off; inactive = mostly below about 43%; note: 0% is about no effect
Cycloheximide cs = Cycloheximide Counterscreen for Small Molecule Inhibitors of Shiga Toxin; cell reporter, cycloheximide protein synthesis inhibition counterscreen; max response, %; 12% of 300,000 active; AID 2314, 2010; in the data active = max response mostly above about 13%, no sharp cut-off; inactive = mostly below about 14%; note: read at 38.3 µM for the half of the compounds with a filed dose; 0% is about no effect
SARS PLP yeast = qHTS of Yeast-based Assay for SARS-CoV PLP; S. cerevisiae expressing SARS-CoV PLpro, growth rescue; Potency, µM (highest dose often 32.9 µM), inactives show top-dose activity, positive = growth rescue, hits mostly activators; 0.19% of 330,000 active; AID 485353, 2010; note: potency is the fitted concentration of half-maximal effect; 0% is about no effect; nearly all actives have a fitted effect of over 55% in size
NS1 function inh = qHTS Assay for Inhibitors of Influenza NS1 Protein Function; 0.4% of 270,000 active; Potency, µM (series often up to 46.1 µM), inactives show at the highest dose activity, positive = more growth; note: potency is the fitted concentration of half-maximal effect; actives are rising curves; nearly all actives have a fitted effect of over 50% in size
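Growth recovery, yeast-based: influenza A NS1 expressed in S. cerevisiae causes slow growth, and suppressors are detected by OD600. The parent strain without NS1 is used as positive control.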
Starred values were filed as active, the others as inactive; . = not tested or not shown; + = active, no number. Only some compounds are listed: those with a hit (about 12% of all), similar ones and a draw of the others. Unless noted, calls come from the whole dose curve.

SMILES | Shiga inhibitor | Cycloheximide cs | SARS PLP yeast | NS1 function inh
COc1cc(/C=C(\C#N)C(=O)NCC2CCCO2)ccc1OC(C)C (stereo not drawn) | 92 | 73* | -10% | -16%
CCCCOc1ccc(C(=O)N/C(=C\c2ccc(OC)cc2)C(=O)OCc2ccco2)cc1 | 8 | -2 | -5% | 29%
Cn1c(-c2ccc3ccccc3n2)nc2cnccc21 | 49* | 27* | -9% | -29%
Clc1cccc(/C=N/Nc2nc(Cl)nc3ccccc23)c1 | 122* | 48* | -6% | 14%
O=C(/C=C/Sc1ccccc1)c1ccc(Cl)cc1 | 116* | 68* | -16% | -13%
Cc1cc(NC(=O)c2cnn3cccnc23)no1 | 141* | 54* | 9% | 13%
Cc1ccccc1OCCC(=O)OCC(=O)Nc1c(F)cccc1F | . | . | 0% | .
Brc1ccc(-c2nc3ncccn3c2NC2CCCCC2)o1 | -5 | -4 | -8% | -4%
Cn1c(N2CCN(C(=O)C34CC5CC(CC(C5)C3)C4)CC2)nc2ccccc21 | -6 | 10 | 0% | -4%
O=C(/C=C/c1ccco1)Nc1cccc2cccnc12 | 119* | 61* | -8% | 2%
Cc1ccc(-c2cc(C(=O)N3CCC(C)CC3)c3ccccc3n2)cc1 | 2 | 17* | -4% | -105%
COc1cccc(OCc2nc3ccccc3c(=O)n2N)c1 | 84* | 27* | -1% | -16%
CC(C)C12CC[C@@]3(CC[C@H]4[C@@](C)(CCC[C@]4(C)C(=O)O)[C@@H]3C1)[C@@H](CN)C2 | . | . | . | -10%
NS(=O)(=O)c1ccc(CCNC(=O)CCCn2c(=O)[nH]c3ccc(Br)cc3c2=O)cc1 | -14 | -3 | -1% | .
CC(=O)Nc1cccn(Cc2c(Cl)cccc2Cl)c1=O | 41 | 12 | -7% | -3%
COc1ccc(CCNC(=O)C/C(C)=N/NC(=O)C23CC4CC(CC(C4)C2)C3)cc1OC | 15 | 15 | 6% | 24%
N#Cc1c(NC(=O)c2cccnc2)sc2c1CCC2 | 58 | 19* | 3% | -78%
Cc1nn(C)c(C)c1/C=N/NC(=O)c1csc2ccccc12 | 24 | 18* | -1% | 1%
O=C(c1cc(-c2ccccc2O)on1)N1CCCCCC1 | 104* | 34* | 0% | -2%
COc1cc(/C=N/NC(=O)c2nonc2N)cc(OC)c1OC | 87* | 32* | 0% | .
CC(=O)Nc1ccc2[nH]ccc2c1 | 11 | -6 | -4% | -1%
Cc1ccc(NC(=O)C2CCN(S(=O)(=O)c3cccs3)CC2)cc1C | 23 | 1 | 5% | -1%
CC(=O)c1ccc(OCc2cccc(C(F)(F)F)c2)cc1O | 43* | 29* | -1% | -2%
COc1cccc2sc3cc(C#Cc4ccccn4)ccc3c(=O)c12 | . | . | -1% | .
Cc1ccsc1C(=O)Nc1ccccc1N1CCOCC1 | -33 | 16 | 2% | -51%
SMILES | Shiga inhibitor | Cycloheximide cs | SARS PLP yeast | NS1 function inh
CC1(C)C(CSc2nc3ccccc3[nH]2)C1(Cl)Cl (stereo not drawn) | 72* | 27 | -21% | .
O=S(=O)(Nc1cccc(S(=O)(=O)N2CCCCCC2)c1)c1ccc(F)cc1F | . | . | 2% | .
O=C1OC(c2ccc(F)cc2)=C/C1=C\c1ccc([N+](=O)[O-])o1 | 20 | 13 | -6% | .
Cc1c(-n2cc(C(=O)c3cc(Br)ccc3O)cc(C#N)c2=O)c(=O)n(-c2ccccc2)n1C | -3 | -1 | -3% | -11%
Cc1ccc(C)c(NC(=O)N2CCCCCC2)c1 | 9 | 10 | 4% | 10%
COc1cccc(C=Nc2ccccc2C(=O)Nc2ccccc2)c1O | 77* | 55* | -15% | 20%
O=C(CSCc1c(Cl)cccc1Cl)Nc1ccc2c(c1)OCO2 | 29 | 8 | -4% | -10%
CC(=O)N/C(=C\c1ccccc1)C(=O)OCC(=O)N(CC(C)C)c1c(N)n(Cc2ccccc2)c(=O)[nH]c1=O | . | . | 0% | .
CCOc1cccc(-c2c(C(=O)N/N=C/c3ccoc3)nnn2-c2nonc2N)c1 | -5 | -10 | -4% | 10%
COc1ccc(-c2cn3ccccc3n2)cc1OC | 78* | 27* | -11% | -18%
Cc1ccc2nc(/C(C#N)=C/c3ccccc3C(=O)O)[nH]c2c1 | 55 | 18* | 2% | 16%
COCCn1c(SCC(=O)c2cc(C)n(C)c2C)nc2ccccc2c1=O | 39 | 11* | -5% | -4%
CCCn1c(SCC(=O)NC2CCCCC2)nnc1-c1ccccn1 | -23 | -4 | 4% | .
COc1ccccc1-c1nnc(NC(=O)C(C)C)s1 | -1 | 17 | 0% | -1%
CC(=O)Nc1ccc(NC(=O)C/C(C)=N/NC(=O)C(=O)N2CCCC2)cc1 | 5 | 17 | -2% | 1%
O=C(CSc1nnc(-c2ccc(O)cc2)o1)Nc1ccc2c(c1)OCCO2 | 39* | 25* | 4% | 12%
Cc1c(/C=N\NC(=O)C2(C)CC2(Cl)Cl)cnn1C (stereo not drawn) | 14 | 0 | -7% | 2%
O=C(CCCOc1ccc(Br)cc1)Nc1ccc(S(=O)(=O)N2CCOCC2)cc1 | . | . | -3% | .
COc1cc2c3nc4n(c(=O)c3n(CC(=O)NCC3CCCO3)c2cc1OC)CCS4 (stereo not drawn) | -7 | 4 | -3% | -5%
O=C(NNC(=S)Nc1ccc(Br)cc1)c1cccnc1 | 37 | 18* | -2% | -22%
O=C(CC1Nc2ccccc2NC1=O)NCCc1ccccc1 (stereo not drawn) | -2 | -1 | 5% | -15%
c1ccc(Cn2cc(-c3ccccc3)cn2)cc1 | . | . | 0% | .
CCn1nc(C)c(CN2CCC(n3nccc3NC(=O)c3ccc4c(c3)OCO4)CC2)c1C | -18 | -3 | -1% | 6%
Cc1ccccc1NC(=O)c1ccc2c(c1)OCCO2 | 137* | 18* | -2% | 1%
CCCS(=O)(=O)Nc1cccc(-c2cn3c(n2)SCC3)c1 | -3 | -2 | 6% | 6%
SMILES | Shiga inhibitor | Cycloheximide cs | SARS PLP yeast | NS1 function inh
O=C(O)CC1=C(O)C(=O)N(c2ccccc2)C1c1ccc(Cl)cc1 (stereo not drawn) | 6 | -2 | 5% | 15%
COCCCN(C(C)=O)c1nc(-c2ccccc2)cs1 | 81* | 39* | -6% | -17%
CCn1nnc(NC(=O)c2cc3ccccc3o2)n1 | 81* | 30* | -9% | -2%
Cc1ccc(CSc2ccc(-c3cccs3)nn2)cc1 | 47* | 46* | 21% | 10%
C=CCc1cc(/C=C2/NC(=O)N(CC(=O)OC)C2=O)cc(OC)c1O | -17 | -4 | 2% | .
O=C(CSc1ncccc1-c1nc2ccccc2[nH]1)NCc1ccco1 | 56* | 40* | -5% | 10%
O=C(OCc1nc2ccccc2s1)[C@@H]1CCCN1S(=O)(=O)c1ccccc1F | 49 | 26* | -25% | -171%
O=C1c2ccccc2C(=O)N1c1ccc(Br)c2cccnc12 | -2 | 3 | 0% | .
COc1ccc2[nH]cc(C(=O)CN3CCCCC3)c2c1 | 3 | 27* | -1% | 16%
Cc1nc(SCC(=O)NC(C)(C)C)c2c(-c3cccs3)csc2n1 | -12 | 0 | 21% | -7%
CCOc1ccccc1N(CC(=O)NC(C)(C)C)C(=O)CCC(=O)Nc1nccs1 | . | -3 | -4% | 8%
CC(=O)N1N=C(c2cccc(Cl)c2)OC1c1ccc(C(C)C)cc1 (stereo not drawn) | 31 | 23* | 1% | -1%
